Sampled rows, rich in hits. Any-hit rate of the full collection: about 4%.
KKLEB cytotox: CF airway cell cytotoxicity counter-screen; KKLEB CF airway cells viability, ATPlite luminescence, overnight; stronger effect = lower value; cells stimulated with P. aeruginosa culture filtrate; activity change (cytotoxicity), % at 5 µM; 0.36% of 360,000 active; AID 602141;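 active = corrected activity change at or below -50% at 5 µM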
CF NFkB inh: inhibitors of cystic fibrosis induced NF-kB | inhibition, % at 5 µM | KKLEB NF-kB-GFP reporter, PAF-induced, GFP fluorescence overnight | 0.86% of 360,000 active;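 active = at least 50% inhibition at 5 µM, scaled per plate between neutral and stimulator controls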;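 also: PAF is a Pseudomonas aeruginosa culture filtrate used as stimulus; plate controls were PAF-stimulated DMSO wells for no effect and unstimulated DMSO wells for full effect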
Peg3 promoter: reduces Peg3 promoter-driven luciferase expression in HeLa | HeLa PEG-Prom luciferase reporter, luminescence, overnight | AID 588405 | inhibition, % at 20 µM | 1.7% of 360,000 active;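 active = inhibition of at least 50% at 20 µM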
TWEAK-Fn14 inh: blocks TWEAK-Fn14 interaction in a reporter cell assay; inhibition, % at 10 µM; 2% of 360,000 active; AID 1159606; TWEAK-stimulated Fn14 reporter cells, luciferase luminescence, 8 h; in the data active = inhibition above about 50%
TROY NFkB inh: blocks TROY-dependent signaling in reporter cells. inhibition, % at 10 µM. Q293 LMP1-TROYcd NF-kB luciferase reporter, 4 h. 0.98% of 360,000 active;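 active = compounds whose plate-normalised and pattern-corrected inhibition of the luciferase reporter signal at the single screening dose is 50% or more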
HIF-2a inh: HIF-2a inhibition; 786-0 RCC cells HIF-2a reporter, luciferase luminescence, overnight; inhibition, % at 18.8 µM; 0.72% of 360,000 active;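 active = inhibition of the luminescence signal of 40% or more relative to plate controls, in a single-dose primary screen at 18.75 µM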
Starred values were filed as active, the others as inactive; . = not tested or not shown.

SMILES	KKLEB cytotox	CF NFkB inh	Peg3 promoter	TWEAK-Fn14 inh	TROY NFkB inh	HIF-2a inh
CSCCC(c1nnnn1Cc1ccccc1)N1CCC(n2c(=O)[nH]c3ccccc32)CC1 (stereo unspecified)	-104*	87*	65*	36	22	-17
COC(=O)C1=C(c2ccc(-c3ccccc3)c(F)c2)C[C@@H]2CC[C@H]1N2C(=O)N1CCOCC1	-11	12	1	14	19	12
CC12CCC(O)CC1CCC1C2CCC2(C)C(C3=CC(=O)OC3)C(O)CC12O (stereo unspecified)	-49	71*	94*	53*	37	16
CNC(=S)N1CCN(CCN=Cc2c(O)n(-c3ccc(C)cc3)c(=S)[nH]c2=O)CC1	11	-15	-4	11	12	1
CCOC(=O)[C@]12Cc3ccccc3[C@H]1N(C(C)C)C(=O)c1ccccc12	.	.	.	22	17	31
COc1ccc2[nH]c(C)c(CCNCc3cn(C)c4ccccc34)c2c1	-19	39	87*	13	7	9
CS(=O)(=O)c1ccc(C2=C(CNC(=O)c3ccncc3)[C@H]3CC[C@@H](C2)N3Cc2ccco2)cc1	-1	-5	2	7	0	5
Cc1cccc(C)c1-n1nnnc1C(C1CC1)N1CCC(n2c(=O)[nH]c3ccccc32)CC1 (stereo unspecified)	11	-34	51*	25	12	-7
NNc1n[nH]c(=S)n1N	4	2	0	-3	8	3
COc1ccccc1OCC(=O)Nc1ccc(Cl)cc1C(=O)c1ccccc1	-4	7	14	107*	-6	18
CCCNC(=O)N1[C@H]2CC[C@@H]1C(C(=O)OC)=C(c1ccc(C(C)=O)cc1)C2	2	9	-22	15	-9	5
COc1ccc(CCNCc2sccc2C)cc1OC	7	-12	4	77*	11	11
O=C1NC(=O)C(=Cc2ccc(-c3ccc(F)cc3O)o2)C(=O)N1	-5	39	9	5	0	48*
CCOC(=O)[C@]12Cc3cc(OC)ccc3[C@H]1N(C)C(=O)c1cc(OC)ccc12	.	.	.	33	32	12
O=c1[nH]c2ccccc2n1C1CCN(C(c2nnnn2Cc2ccccc2)C2CC2)CC1 (stereo unspecified)	-79*	86*	76*	29	17	-25
Cc1ccc(C[n+]2c(-c3ccc(C)cc3)cc(-c3ccc(C)cc3)cc2-c2ccc(C)cc2)cc1	-64*	57*	97*	92*	42	90*
COC(=O)C1=C(c2ccc(OCc3ccccc3)cc2)C[C@@H]2CC[C@H]1N2C(=O)NCc1cccc(OC)c1	0	17	-6	36	12	7
Cn1cc(C(=O)OCC(=O)NC2(C#N)CCCCC2)c2ccccc21	-8	21	12	-5	-7	-5
CCCNC(=O)Cn1cnc2sc(C(=O)N3CCC4(CC3)OCCO4)c(C)c2c1=O	11	-22	-2	-3	-4	11
COc1ccc(-n2c(-c3ccccc3F)nc3ccccc3c2=O)cc1	7	-5	9	-9	3	4
COC(=O)C1=C(c2ccc(C(C)=O)cc2)C[C@@H]2CC[C@H]1N2C(=O)NCCOc1ccccc1Cl	17	2	19	-1	-14	12
Cc1cc(N2CCNCC2)nc2ccccc12	-4	-3	1	-12	6	22
COc1ccc(C(c2nnnn2Cc2ccccc2)N2CCC(n3c(=O)[nH]c4ccccc43)CC2)cc1 (stereo unspecified)	-96*	85*	74*	40	6	-25
N#Cc1ccc(NC(=O)CN2C(=O)NC3(CCCCCCC3)C2=O)cc1Cl	-22	6	3	-22	-14	10
O=C1NC(=O)C(=Cc2ccc(-c3ccc(Cl)cc3)o2)C(=O)N1	2	-3	102*	80*	56*	14
SMILES	KKLEB cytotox	CF NFkB inh	Peg3 promoter	TWEAK-Fn14 inh	TROY NFkB inh	HIF-2a inh
CC(=O)C1CCC2C3CCC4CC(O)CCC4(C)C3CCC12C (stereo unspecified)	18	-10	10	-28	0	13
CN1CC2CN(Cc3ccccc3)S(=O)(=O)C2C1 (stereo unspecified)	2	7	1	2	4	2
O=c1[nH]c2ccccc2n1C1CCN(C(c2ccccc2OC(F)(F)F)c2nnnn2Cc2ccccc2)CC1 (stereo unspecified)	-54*	82*	92*	61*	61*	-51
CSCCC(c1nnnn1C1CCCCC1)N1CCC(n2c(=O)[nH]c3ccccc32)CC1 (stereo unspecified)	2	33	46	15	13	-15
CCN1CCN(CC(c2ccccc2)c2ccccc2)CC1	19	-17	16	7	15	11
C#C[C@]1(O)CC[C@H]2[C@@H]3CCC4=Cc5nc6nc7ccccc7n6cc5C[C@]4(C)[C@H]3CC[C@@]21C	26	-22	66*	-35	-17	21
COC(=O)C1CN(C#N)N(c2ccc(Cl)cc2)C12c1ccccc1-c1ccccc12 (stereo unspecified)	-102*	97*	109*	92*	90*	90*
CC1=C2C(=O)C3C(CC=C4CC(O)CCC43C)C2CCC12OC1CC(C)CNC1C2C (stereo unspecified)	-3	-5	-6	97*	3	0
O=c1[nH]c2ccccc2n1C1CCN(C(c2nnnn2C2CCCC2)C2CC2)CC1 (stereo unspecified)	6	12	11	13	0	-11
O=c1[nH]c2ccccc2n1C1CCN(C(CCc2ccccc2)c2nnnn2C2CCCCC2)CC1 (stereo unspecified)	-69*	86*	98*	69*	53*	-84
CCc1ccc(C2=NN(CCC(=O)N3CCC4(CC3)OCCO4)C(=O)CC2)cc1	-14	3	2	-11	14	9
CC(C)(C)n1nnnc1C(C1CC1)N1CCC(n2c(=O)[nH]c3ccccc32)CC1 (stereo unspecified)	2	-3	23	5	4	-2
O=C1NC(=O)N(Cc2ccccc2Cl)C(=O)/C1=C/c1cccs1	-11	43	60*	24	36	50*
O=C1NC(=O)C(CCc2ccncc2)(Cc2cccc(Cl)c2Cl)C(=O)N1c1ccc(Br)cc1 (stereo unspecified)	-22	28	57*	27	4	24
COC(=O)C1=C(c2ccccc2)C[C@@H]2CC[C@H]1N2C(=O)NCCS(C)=O (stereo partly specified)	-3	5	5	-5	-4	8
